HTT cytoprotect: cytoprotection in Huntington HTT-Q103 PC12 cell model; AID 1471; hit rate 0.14% among 230,000; PC12 HTT-Q103 induced, cytoprotection, ATP luminescence, 40 h; Potency, µM (series often up to 56.4 µM), usual class: activators; also: nearly all actives have a fitted effect of over 45% in size
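Rat PC12, Q103 Htt exon1-GFP fusion, ecdysone promoter; tebufenozide inducer 100 nM final; compound titration; qHTS, 1500 cells/well; ATPlite luminescent read.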
GoLoco inh red: RGS12 GoLoco-Gai1 interaction inhibition | hit rate 0.44% among 230,000 | P63096 | Potency, µM (highest dose often 61.6 µM), actives largely listed as inhibitors | Gai1:RGS12 GoLoco peptide FP, rhodamine, 10 min; active = well fitted inhibition curve with a large enough effect, not every such curve was filed as active; inactive = no such curve, though single readings can be large or run the other way; also: nearly all actives have a fitted effect of over 30% in size
Target sequence (P63096 whole entry, looked up): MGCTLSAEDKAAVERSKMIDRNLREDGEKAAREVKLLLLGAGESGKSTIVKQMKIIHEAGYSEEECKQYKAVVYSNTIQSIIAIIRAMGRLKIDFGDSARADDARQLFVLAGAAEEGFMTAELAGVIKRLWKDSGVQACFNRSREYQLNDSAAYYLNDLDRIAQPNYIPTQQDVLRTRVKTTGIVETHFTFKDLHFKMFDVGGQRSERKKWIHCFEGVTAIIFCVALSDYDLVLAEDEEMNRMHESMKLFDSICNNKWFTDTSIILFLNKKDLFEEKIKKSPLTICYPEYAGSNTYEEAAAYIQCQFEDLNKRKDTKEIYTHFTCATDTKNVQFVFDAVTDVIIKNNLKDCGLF
ALDH1A1 inh: inhibitors of human aldehyde dehydrogenase 1A1 | Purified ALDH1A1, NADH fluorescence, propionaldehyde substrate | Potency, µM (series often up to 75.3 µM), usual class: inhibitors | hit rate 7.3% among 220,000; active = well fitted inhibition curve with a large enough effect, not every such curve was filed as active; inconclusive = small, poorly fitted or top-dose-only effect, or another doubt; inactive = no such curve, though single readings can be large or run the other way
HPGD inh: blocks human HPGD enzyme activity; Potency, µM, hits mostly inhibitors; hit rate 4.3% among 150,000; AID 894; purified HPGD, NADH fluorescence kinetic, PGE2 substrate; active = well fitted inhibition curve with a large enough effect, not every such curve was filed as active; inconclusive = small, poorly fitted or top-dose-only effect, or another doubt; inactive = no such curve, though single readings can be large or run the other way
Target sequence (P15428 whole entry, looked up): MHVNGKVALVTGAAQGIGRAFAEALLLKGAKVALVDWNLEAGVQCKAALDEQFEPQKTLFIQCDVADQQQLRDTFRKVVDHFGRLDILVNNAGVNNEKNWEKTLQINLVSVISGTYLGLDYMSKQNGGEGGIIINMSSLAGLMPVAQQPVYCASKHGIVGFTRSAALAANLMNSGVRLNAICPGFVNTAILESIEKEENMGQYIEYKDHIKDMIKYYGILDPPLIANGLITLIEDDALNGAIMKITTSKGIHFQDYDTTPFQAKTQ
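20 nM HPGD preincubated 15 min at room temperature with compound in 50 mM Tris-HCl pH 8, 0.01% Tween 20. Started with 1 mM NAD+ and 30 uM prostaglandin E2; NADH fluorescence (360/450 nm) read 5 times over 30-s intervals, last minus first.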
HTT aggregate: inhibitors of mutant huntingtin aggregate formation in PC12 cells | Potency, µM (titrated, usually from 46.1 µM), usual class: inhibitors | PC12 HttQ103-GFP aggregates, Acumen cytometry, 40 h | hit rate 1.1% among 220,000; also: nearly all actives have a fitted effect of over 60% in size
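PC12/HTTQ103-GFP, ecdysone-inducible; teb 100 nM; cpd qHTS titration; GFP aggregates read on laser cytometer, Ex 488/Em 500-530 nm.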
PNC inhibitor: inhibitors of perinucleolar compartment assembly; PC3M PTB-GFP, PNC prevalence imaging, 16 h; active compounds read low; activity change (PNC), negative = inhibition, % at 10 µM; hit rate 3.1% among 140,000;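 active = readout at or below -70, meaning at least 70% loss of cells showing the perinucleolar compartment, a nuclear body marking cancer cells; inconclusive = readout between -30 and a set limit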
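Read-out is percentage of cells bearing a perinucleolar compartment, from automated 20x imaging of fixed, Hoechst-stained PC3M PTB-GFP cells. Cells were seeded 4 h, then exposed 16 h to compound (23 nl of library stock) in duplicate plates.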
Hits are given with their value; – = inactive; ? = inconclusive; · = not tested or not shown; [ ] = another dose, or the depositor's remark. Most compounds without a hit are left out; they make up all but 11% or so of the library. Unless noted, calls follow the shape of the dose curve; as a rule, active = well fitted curve in the direction sought with a large enough effect; inconclusive = small, poorly fitted or top-dose-only effect, or another doubt; inactive = no such curve, though single readings can be large; an effect the other way counts as inactive or inconclusive.

SMILES	HTT cytoprotect	GoLoco inh red	ALDH1A1 inh	HPGD inh	HTT aggregate	PNC inhibitor
COc1ccc2c(c1)Cc1sc(NC(=O)c3ccccc3)nc1-2	–	–	?	?	–	–
O=C(NCCCN1CCOCC1)c1ccc(NC(=O)C2COc3ccccc3O2)cc1 (configuration not stated)	–[10 µM]	–	–	·	–[9.22 µM]	·
O=C(/C=C/c1ccco1)N1CCN(c2ccccc2)CC1	–[0.074 µM]	–	?	–	–	?
O=c1c(/C=N/O)coc2ccc3ccccc3c12	–[0.074 µM]	–	11µM	–	–	?
Cc1nc(N2CCN(Cc3ccccc3)CC2)nc2c1C(=O)CC(c1ccco1)C2 (configuration not stated)	–	–	22µM	–	?	–
CC(=O)NC(Cc1ccccc1)C(=O)OCC(=O)c1ccccc1 (configuration not stated)	–[10 µM]	–	–	–	–	–
Cc1cccc(Cn2ccc(NC(=O)c3ccc4c(c3)OCO4)n2)c1	–	–	–	·	–	·
CCOC(=O)C(C(=O)Nc1cccc(C)c1)C1CCCCC1 (configuration not stated)	–	–	–	–	–[9.22 µM]	?
COc1ccc2nc(SCc3nc(N)nc(Nc4ccccc4)n3)[nH]c2c1	–	–	7.9µM	–	–	?
CCCN1CNC(=S)N(CC2CCCO2)C1 (configuration not stated)	–[10 µM]	–	–	–	–	–
CCOC(=O)c1nonc1NC(C)=O	–[10 µM]	–	–	–	–	-100.0
O=[N+]([O-])c1cc([N+](=O)[O-])c2c(=Nc3ccccc3)n(-c3ccccc3)n(O)c2c1	–	–	0.35µM	·	–	·
COC(=O)c1ccc(C(NC(=O)OCc2ccccc2)/C(=C/[C@@H](C)C(=O)NCCF)c2cccnc2)cc1 (some centres not stated)	–	–	–	–	·	·
COC(=O)/C=C/C(=O)N1CCN(c2cccc(Cl)c2)CC1	–[10 µM]	–	10µM	–	?	?
O=C(/C=C/c1ccc(Br)cc1)NC1CCCCCC1	–	–	–	–	–	?
COCCN(C(=O)COc1ccc(Cl)cc1)c1nnc(-c2cccnc2)s1	–[10 µM]	–	–	–	–	-100
O=C(O)c1ccc(CSc2nnnn2C2CCCCC2)cc1	–[10 µM]	–	17.8µM	–	–	?
CCN(CC)S(=O)(=O)c1ccc(S(=O)(=O)Nc2ccc(C(=O)N3CCCC3)cc2)cc1	–[10 µM]	–	0.631µM	–	–	–
O=C(CN1C(=O)CCC1=O)Nc1ccc(Cc2ccc(NC(=O)CN3C(=O)CCC3=O)cc2)cc1	–	–	–	·	–	·
COc1cc(/C=C(\C#N)c2nc3ccccc3n2C)cc(OC)c1O	·	–	?	·	–	·
COC(=O)c1c(NC(=O)CN2CCC3(O)CCCCC3C2c2cc(OC)ccc2OC)sc(C)c1C (configuration not stated)	–[10 µM]	–	?	?	–	–
O=C(c1ccco1)N1CCN(C(c2ccc(Cl)cc2)c2nnnn2CC2CCCO2)CC1 (configuration not stated)	–	–	?	–	–	–
O=C(OCCN1CCCCC1)c1ccccc1Cl	–	–	–	?	–	–
COc1cc(N2CCCC2)c(OC)cc1/C=C1/NC(=S)NC1=O	–[0.074 µM]	–	–	–	–	?
O=C(C1CCCN(S(=O)(=O)c2ccc(F)cc2)C1)N(Cc1cccs1)C1CC1 (configuration not stated)	–[10 µM]	–	18µM	–	?	–
SMILES	HTT cytoprotect	GoLoco inh red	ALDH1A1 inh	HPGD inh	HTT aggregate	PNC inhibitor
COc1ccc(N2Nc3n[nH]c(N)c3N2)cc1	–[10 µM]	–	–	–	–	–
CC1CCCCN1C(=O)COc1ccc(F)cc1 (configuration not stated)	–[10 µM]	–	–	·	–[9.22 µM]	·
O=C(NCc1ccccc1)c1ccc(Cl)cc1[N+](=O)[O-]	–	–	–	13µM	–	–
Cc1nnc(NC(=O)C(C)Oc2ccc3c(C)cc(=O)oc3c2)s1 (configuration not stated)	–	–	?	?	–	-107
C=CCSc1nc2ccccc2c(=O)n1Cc1ccco1	–[10 µM]	–[14.2 µM]	–[13.5 µM]	–	·	·
COc1ccccc1N1CCN(CC(=O)Nc2cc(F)ccc2C)CC1	–	–	18µM	–	–	?
Cc1onc(-c2ccccc2)c1C(=O)Nc1ccc(-c2nnc3n2CCCCC3)cc1	–[10 µM]	–	–	7.1µM	–	–
COC(=O)c1ccc(-n2nnnc2SCc2ccccc2OC)cc1	–	–	14µM	–	–	–
CN(CC(=O)Nc1ccc(N2CCOCC2)cc1)CC(=O)Nc1ccc(N2CCOCC2)cc1	–[10 µM]	–	·	·	–[9.22 µM]	·
COc1cc(C2C(C#N)=C(C)NC3=C2C(=O)c2ccccc23)cc(OC)c1OC (configuration not stated)	–[0.074 µM]	–	–	–	–	-116
CC(C)(C)c1ccc(C(=O)CSc2nc3ccccc3c(=O)[nH]2)cc1	–	–	?	–	?	–
CCN(CC(=O)Nc1ccc2c(c1)OCO2)Cc1nc2ccccc2c(=O)[nH]1	–	–	?	–	–	–
Cc1cc(C(=O)CSC(C)c2nc3ccccc3c(=O)[nH]2)c(C)n1C (configuration not stated)	–	–	–	–	–	–
COc1ccccc1C1CC(c2ccc(C)cc2)Nc2ncnn21 (configuration not stated)	–[10 µM]	–	–	–	–	–
COc1ccc(CC(=O)c2ccc(OC)c(OC)c2)cc1	·	–	–	–	–	–
c1ccc(CNc2oc(-c3ccccc3)nc2-c2cccc3ccccc23)cc1	–	–	?	–	·	·
COc1ccc(CCNC(=O)CSc2nnc(Cc3csc(N)n3)n2C)cc1OC	–	–	–	–	–	-94.9
COC(CNC(=O)c1cc(Sc2nnc(C)s2)nc2ccccc12)OC	–[10 µM]	–	?	?	–	–
CCOc1ccc(OCC)c(NC(=O)CN2CCN(c3cc(C)ccc3C)CC2)c1	–	–	3.5µM	–	–	–
O=c1[nH]c(/C(Cl)=C/c2cc(Cl)ccc2O)nc2cc(Cl)ccc12	–[10 µM]	–	–	8.9µM	?	–
O=C(CNC(=O)c1cccc(F)c1)N/N=C/c1cc(Br)ccc1OC(=O)/C=C/c1ccco1	·	–	?	–	8.9µM	-81
NC(=S)Nc1cccc2cc3ccccc3cc12	–	–	?	–	–	–
COCCCNC(=O)CSc1nc2ccccc2c(=O)n1CCC(=O)NCCc1ccc(OC)c(OC)c1	–	–	?	·	–	·
CC(=O)Nc1nonc1-c1nc2ccccc2n1CC1CC1	–	–	?	–	7.1µM	-94
